These results are taken from PubChem BioAssay (NCATS).

Assay [1] deals with Thyrotropin-releasing hormone receptor (Homo sapiens) (UniProt P34981). The assay is described as follows: qHTS for Small Molecule Agonists and Allosteric Enhancers of Human TRH Receptor: Validation Screen for Agonists (AID 493127;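 active means calcium activation more than 3 SD above the typical response in the agonist read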;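 further: intracellular calcium rise by fluo-8 fluorescence before TRH EC20 addition; 0% is about no effect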). The following applies: TRH receptor agonist cell assay; at 2 µM; stronger effect = higher value. Summed up: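 Cells 2000/well, 10% FCS, 18 h 33.5C/5% CO2 → fluo-8 Ca dye, RT 30 min–1.5 h → FDSS baseline 10 × 1 s → compound added → 230 cycles (1 s/cycle) agonist mode. TRH controls.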
In general terms: qHTS replaces the single test concentration by a dilution series.

The nature of assay [2]: Nrf2 qHTS screen for inhibitors: Validation (AID 493153; active means well fitted inhibition curve with a large enough effect in the main read-out, with a control signal flat, not every such curve was filed as active). The following applies: A549 ARE-Fluc reporter, 18-24 h; Potency: luciferase luminescence; viability change: measured here: cytotoxicity max response; luciferase luminescence, at 46.1 µM (top of the series). Summed up:
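Luminescence from an ARE-firefly luciferase reporter in A549 cells gives Nrf2 inhibition; an earlier CellTiter-Fluor fluorescent read flags cytotoxicity. Cells in 5% FBS OPTI-MEM received compound dilution series for 18-24 h at 37°C.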

The nature of assay [3]: qHTS for Inhibitors of Cell Surface uPA Generation: Validation Assay (AID 493164). Further: 0% is about no effect. The note with it: mouse cells, plasminogen activation; series mostly up to 38.3 µM. The essentials: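 RAW 264.7 cells (4000/well) were plated overnight, then exposed for 18 h at 37 C, 5% CO2 to compounds in a 7-point 1:5 titration (2.45 nM–38.3 uM final). Intracellular ATP was read by ATP-Lite luminescence.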

Assay [4] addresses Galactokinase (Homo sapiens) (UniProt P51570). The assay is described as follows: qHTS Validation Assay for Inhibitors of Human Galactokinase (GALK) (AID 493189). Further: 0% is about no effect. The following applies: purified human GALK enzyme activity, qHTS 7-point titration; series mostly up to 57.5 µM. The essentials: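 5 nM GALK / 100 uM galactose / 35 uM ATP, 20 mM HEPES pH8.0, 5 mM MgCl2, 60 mM NaCl, 1 mM DTT, 0.01% BSA (final). RT 1 h; Kinase-Glo Plus luminescence.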

Assay [5] is described as follows: Validation screen for small molecules that induce DNA re-replication in SW480 colon adenocarcinoma cells (AID 504364). Further: 0% is about no effect. The following applies: DNA re-replication phenotype (high-content imaging); series mostly up to 46.1 µM. The essentials: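 250 cells/well; compound pinned in; 48 hr, 37 C, 5% CO2; Hoechst added, 40 min; nuclear fluorescence imaged, 405 ex / 500-530 em; re-replication scored as increase in high-intensity nuclei.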

Assay [6] has as its target Peptidyl-prolyl cis-trans isomerase NIMA-interacting 1 (Homo sapiens) (UniProt Q13526). The experiment in a line: qHTS Validation Assay to Find Inhibitors of Pin1 (AID 504536; active means well fitted inhibition curve with a large enough effect in the polarisation, with a control signal flat, not every such curve was filed as active; the % refers to the polarisation;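 further: 0% = full Pin1 enzyme wells and -100% = no-enzyme wells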). The note with it: Pin1 fluorescence polarization peptide binding assay; series mostly up to 57.5 µM. Summed up: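 Fluorescence polarization competition: compounds (titration) displace HiFluor-488-labeled Pin1-1b peptide from Pin1 (0.3 uM final) in pH 7.5 HEPES buffer with DTT, 10 min at room temperature; %Activity normalized to no-enzyme wells, curves fitted.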

The target in assay [7] is Phosphoglycerate kinase, glycosomal (Trypanosoma brucei brucei) (UniProt P07378). The assay is described as follows: qHTS Validation Assay to Find Inhibitors of Phosphoglycerate Kinase (AID 504547).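 Further: control wells lack PGK and mark full inhibition.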 The following applies: enzymatic PGK inhibition, coupled luminescence read-out; series mostly up to 57.5 µM. Summed up: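 PGK activity was coupled to GAPDH (100nM final), which generates the unstable substrate 1,3-bisphosphoglycerate in-well. Reactions ran 60 minutes at room temperature in 100mM TEA pH 7.6, 5mM MgCl2, 0.01% Tween-20, then Kinase-Glo Plus luminescence was read.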

For assay [8], the target named is phosphoglycerate mutase (Leishmania major) (UniProt Q4Q090). The assay is described as follows: qHTS Validation Assay to Find Inhibitors of Phosphoglycerate Mutase (AID 504548). Further: on the % scale 0 is the no-effect control and ±100 the full control effect. The note with it: biochemical enzyme activity; series mostly up to 57.5 µM. Summed up: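 Lm PGAM 1.25nM final; 100 mM TEA pH 7.6, 5 mM MgCl2, 0.01% Tween-20; 45 min RT; Kinase-GloPlus, 10 min; end-point luminescence. Enzyme-free wells as negative controls.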

Assay [9] in a line: qHTS for Inhibitors of ATXN expression: Validation of Cytotoxic Assay (AID 588349). Further: on the % scale 0 is the no-effect control and ±100 the full control effect. The note with it: cytotoxicity counter-screen for ATXN expression inhibitors, cell viability; series mostly up to 57.1 µM. Summed up:
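Read-out: ATP-based luminescence (CellTiter Glo) reflecting viability of HEK293 cells after 72 hr incubation at 37 degrees C with a concentration series of each compound.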

Assay [10] in a line: qHTS for Inhibitors of ATXN expression: Validation (AID 588378). Further: nearly all actives have a fitted effect of over 75% in size. Further: potency means the concentration at half of the fitted maximal effect. The following applies: cell-based ATXN2 expression reporter assay, luminescence; series mostly up to 57.1 µM. The essentials:
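Compounds were pinned onto attached HEK293 cells carrying an ATXN2-firefly luciferase construct and incubated 24 hrs at 37 degrees C. Each well then received a fluorescent viability reagent followed by luciferase substrate for end-point luminescence.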

The target in assay [11] is Ubiquitin carboxyl-terminal hydrolase 1 (Homo sapiens) (UniProt O94782). The experiment in a line: Inhibitors of USP1/UAF1: Pilot qHTS (AID 504865).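 Further: rhodamine fluorescence freed from ubiquitin-rhodamine substrate followed over time; top concentration of the series differs between compounds; on the % scale 0 is the no-effect control and ±100 the full control effect; nearly all actives have a fitted effect of over 35% in size.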 The following applies: purified USP1/UAF1, Ub-rhodamine cleavage fluorescence; series mostly up to 114 µM. The essentials:
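In 50mM HEPES pH 7.8 containing 0.5mM EDTA, 1mM TCEP, 0.1 mg/ml BSA and 0.01% Tween-20, 1nM USP1/UAF1 is exposed to compound for 15 min, then Ub-Rho (150nM final) is added and fluorescence is read over time.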

Assay [12] concerns the target Estrogen receptor (Homo sapiens) (UniProt P03372). The assay is described as follows: qHTS assay for small molecule antagonists of estrogen receptor alpha signaling (AID 588513; active means well fitted curve in the direction sought with a large enough effect in the signal ratio, with a control signal flat, not every such curve was filed as active; the % refers to the signal ratio; further: on the % scale 0 is the no-effect control and ±100 the full control effect). The note with it: ER-alpha-UAS-bla HEK293, beta-lactamase ratio, antagonist mode; series mostly up to 76.9 µM. Summed up: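 Fluorescence from CCF4 substrate after 2 h at room temperature gave reporter activity; cells had been exposed to compound and 0.5nM 17-beta-estradiol for 18 h at 37 C. Hill-equation fitting yielded IC50 and maximal response.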

Assay [13] has the same target. The experiment in a line: qHTS assay for small molecule agonists of estrogen receptor alpha signaling (AID 588514; calls by dose curve; further: nearly all actives have a fitted effect of over 70% in size; further: potency means the concentration at half of the fitted maximal effect;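 on activation: 0% = vehicle only and 100% = reference agonist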). The note with it: ER-alpha-UAS-bla HEK293, beta-lactamase ratio, 18 h; series mostly up to 76.8 µM. Summed up: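 Cells were plated at 5000/well, incubated 4 hrs at 37 C, dosed with compound titration series, incubated 18 hrs at 37 C, loaded with CCF4 dye for 2 hrs at RT, then fluorescence was read.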

For assay [14], the target named is Androgen receptor (Homo sapiens) (UniProt P10275). The assay is described as follows: qHTS assay for small molecule agonists of androgen receptor signaling (AID 588515; active means well fitted curve in the direction sought with a large enough effect in the signal ratio, with a control signal flat; the % refers to the signal ratio; further: potency means the concentration at half of the fitted maximal effect). The note with it: AR-UAS-bla HEK293, beta-lactamase ratio, agonist 16 h; activation: stronger effect = higher value. The essentials:
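EC50 and efficacy came from Hill fits of titrations (up to 92 uM) normalized to 30 nM R1881 as 100% and DMSO as 0%. Compound exposure was 16 h at 37 C on AR-UAS-bla HEK293 cells, with a 405/460/530 nm CCF4 fluorescence read.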

The target in assay [15] is Glucocorticoid receptor (Homo sapiens) (UniProt P04150). The experiment in a line: qHTS assay for small molecule agonists of glucocorticoid receptor signaling (AID 588532; active means well fitted curve in the direction sought with a large enough effect in the signal ratio, with a control signal flat; the % refers to the signal ratio;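 further: 100% = dexamethasone at 0.1 µM and 0% = DMSO only wells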). The note with it: HeLa MMTV-bla, beta-lactamase ratio, agonist, 18 h; activation: stronger effect = higher value, percent of dexamethasone control, DMSO zero. Summed up:
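HeLa GRE-bla reporter cells; 18 h compound exposure at 37 C; 2 h CCF4 loading at room temperature; fluorescence at 460 and 530 nm; EC50 by Hill equation.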

For assay [16] the target is unchanged. The experiment in a line: qHTS assay for small molecule antagonists of glucocorticoid receptor signaling (AID 588533; active means well fitted inhibition curve with a large enough effect in the signal ratio, with a control signal flat, not every such curve was filed as active; the % refers to the signal ratio;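 further: cells stimulated with 2 nM dexamethasone as agonist; potency means the concentration at half of the fitted maximal effect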). The following applies: HeLa MMTV-bla, GRE beta-lactamase ratio, antagonist mode, 18 h; series mostly up to 76.8 µM. Summed up: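 Antagonist-mode qHTS: compound titrations added to GRE-bla HeLa cells, then dexamethasone 2 nM final; 18 h, 37 C. CCF4 FRET fluorescence normalized to dexamethasone and DMSO; IC50 from Hill fit.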

Molecules are shown by their SMILES. “And” between values parts separate entries of the source, which are not always exact repeats. Equal values may be shown once. Records with an inconclusive call do not appear. The source made the active and inactive calls. Unless noted, the call rests on the fitted dose curve; in most records, active means well fitted curve in the direction sought with a large enough effect; inconclusive means small, poorly fitted or top-dose-only effect, or another doubt; inactive means no such curve, though single readings can be large; an effect the other way counts as inactive or inconclusive.

Chain of Peptidyl-prolyl cis-trans isomerase NIMA-interacting 1 (Homo sapiens) (Q13526 whole entry, looked up): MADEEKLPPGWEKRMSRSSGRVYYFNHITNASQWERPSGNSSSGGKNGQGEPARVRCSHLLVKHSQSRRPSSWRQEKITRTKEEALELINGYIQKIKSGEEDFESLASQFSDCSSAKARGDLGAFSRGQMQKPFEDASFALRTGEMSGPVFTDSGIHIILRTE
Chain of Estrogen receptor (Homo sapiens) (P03372 whole entry, looked up): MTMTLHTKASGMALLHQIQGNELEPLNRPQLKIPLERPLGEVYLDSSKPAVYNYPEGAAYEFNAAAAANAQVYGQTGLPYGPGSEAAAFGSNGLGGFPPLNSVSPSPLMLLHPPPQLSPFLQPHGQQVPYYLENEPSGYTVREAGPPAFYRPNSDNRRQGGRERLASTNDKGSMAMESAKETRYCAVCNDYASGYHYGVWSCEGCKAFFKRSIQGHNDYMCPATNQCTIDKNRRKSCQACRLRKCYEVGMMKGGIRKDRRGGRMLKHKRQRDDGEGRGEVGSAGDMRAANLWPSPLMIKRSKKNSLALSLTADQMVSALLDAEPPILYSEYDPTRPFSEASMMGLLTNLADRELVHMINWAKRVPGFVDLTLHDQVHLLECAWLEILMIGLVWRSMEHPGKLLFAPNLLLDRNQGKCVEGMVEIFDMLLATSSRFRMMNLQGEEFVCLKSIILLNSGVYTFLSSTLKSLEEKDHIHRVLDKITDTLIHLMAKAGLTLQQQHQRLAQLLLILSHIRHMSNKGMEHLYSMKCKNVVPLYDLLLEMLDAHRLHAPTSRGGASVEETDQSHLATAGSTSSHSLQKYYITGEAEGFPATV
Chain of phosphoglycerate mutase (Leishmania major) (Q4Q090 1-553): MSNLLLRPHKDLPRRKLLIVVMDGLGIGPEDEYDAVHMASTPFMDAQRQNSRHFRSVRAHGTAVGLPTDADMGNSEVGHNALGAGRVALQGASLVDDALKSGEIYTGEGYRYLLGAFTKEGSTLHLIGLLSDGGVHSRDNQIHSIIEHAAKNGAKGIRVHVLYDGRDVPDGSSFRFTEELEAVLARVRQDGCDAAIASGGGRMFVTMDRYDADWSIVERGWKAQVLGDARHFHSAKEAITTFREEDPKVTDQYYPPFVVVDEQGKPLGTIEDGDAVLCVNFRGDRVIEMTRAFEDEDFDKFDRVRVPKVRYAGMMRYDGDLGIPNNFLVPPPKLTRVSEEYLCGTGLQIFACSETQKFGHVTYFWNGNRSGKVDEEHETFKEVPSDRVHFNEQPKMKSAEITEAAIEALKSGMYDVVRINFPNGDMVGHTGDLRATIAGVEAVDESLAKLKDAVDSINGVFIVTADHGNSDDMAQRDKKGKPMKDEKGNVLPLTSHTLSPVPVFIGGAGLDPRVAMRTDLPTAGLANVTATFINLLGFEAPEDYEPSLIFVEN
Chain of Ubiquitin carboxyl-terminal hydrolase 1 (Homo sapiens) (O94782 whole entry, looked up): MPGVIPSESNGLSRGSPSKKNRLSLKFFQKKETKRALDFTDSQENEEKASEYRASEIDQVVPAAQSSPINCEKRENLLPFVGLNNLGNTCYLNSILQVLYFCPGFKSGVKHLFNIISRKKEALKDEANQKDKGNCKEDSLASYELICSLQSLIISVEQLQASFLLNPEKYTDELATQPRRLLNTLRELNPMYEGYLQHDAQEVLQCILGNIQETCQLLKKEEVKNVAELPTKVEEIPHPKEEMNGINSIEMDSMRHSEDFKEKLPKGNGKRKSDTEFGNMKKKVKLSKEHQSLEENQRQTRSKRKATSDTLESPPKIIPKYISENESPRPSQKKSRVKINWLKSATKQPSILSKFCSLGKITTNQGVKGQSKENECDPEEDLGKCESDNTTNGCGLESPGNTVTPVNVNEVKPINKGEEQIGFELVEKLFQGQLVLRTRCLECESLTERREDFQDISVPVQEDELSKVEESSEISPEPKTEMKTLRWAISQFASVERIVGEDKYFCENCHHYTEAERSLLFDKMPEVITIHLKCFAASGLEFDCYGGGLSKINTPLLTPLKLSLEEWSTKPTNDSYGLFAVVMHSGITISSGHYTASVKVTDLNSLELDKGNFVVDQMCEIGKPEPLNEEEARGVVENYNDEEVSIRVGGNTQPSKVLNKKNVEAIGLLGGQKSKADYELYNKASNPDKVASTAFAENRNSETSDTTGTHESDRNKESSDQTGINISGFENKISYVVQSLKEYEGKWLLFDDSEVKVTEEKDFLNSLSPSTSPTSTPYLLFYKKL
Chain of Glucocorticoid receptor (Homo sapiens) (P04150 whole entry, looked up): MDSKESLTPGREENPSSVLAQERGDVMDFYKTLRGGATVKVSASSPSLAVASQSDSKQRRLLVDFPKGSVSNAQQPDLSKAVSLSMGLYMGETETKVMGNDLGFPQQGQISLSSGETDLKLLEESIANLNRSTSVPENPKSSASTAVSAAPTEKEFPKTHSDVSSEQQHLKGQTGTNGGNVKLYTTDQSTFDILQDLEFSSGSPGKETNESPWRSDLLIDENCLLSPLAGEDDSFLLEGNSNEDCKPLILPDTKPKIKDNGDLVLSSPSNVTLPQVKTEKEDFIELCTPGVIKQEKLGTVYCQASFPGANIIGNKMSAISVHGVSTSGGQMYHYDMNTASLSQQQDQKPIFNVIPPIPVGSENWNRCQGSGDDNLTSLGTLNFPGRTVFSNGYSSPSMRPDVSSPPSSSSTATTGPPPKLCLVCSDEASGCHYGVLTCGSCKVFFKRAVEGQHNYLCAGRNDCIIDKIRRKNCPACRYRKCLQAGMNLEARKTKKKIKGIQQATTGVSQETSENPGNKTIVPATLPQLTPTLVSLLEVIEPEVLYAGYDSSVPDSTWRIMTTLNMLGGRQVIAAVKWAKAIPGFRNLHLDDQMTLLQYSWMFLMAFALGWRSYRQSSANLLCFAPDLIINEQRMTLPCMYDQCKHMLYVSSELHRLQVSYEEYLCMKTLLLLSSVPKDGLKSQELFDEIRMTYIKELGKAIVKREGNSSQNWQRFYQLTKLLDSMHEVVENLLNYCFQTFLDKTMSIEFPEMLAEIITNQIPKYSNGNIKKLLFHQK
Chain of Thyrotropin-releasing hormone receptor (Homo sapiens) (P34981 whole entry, looked up): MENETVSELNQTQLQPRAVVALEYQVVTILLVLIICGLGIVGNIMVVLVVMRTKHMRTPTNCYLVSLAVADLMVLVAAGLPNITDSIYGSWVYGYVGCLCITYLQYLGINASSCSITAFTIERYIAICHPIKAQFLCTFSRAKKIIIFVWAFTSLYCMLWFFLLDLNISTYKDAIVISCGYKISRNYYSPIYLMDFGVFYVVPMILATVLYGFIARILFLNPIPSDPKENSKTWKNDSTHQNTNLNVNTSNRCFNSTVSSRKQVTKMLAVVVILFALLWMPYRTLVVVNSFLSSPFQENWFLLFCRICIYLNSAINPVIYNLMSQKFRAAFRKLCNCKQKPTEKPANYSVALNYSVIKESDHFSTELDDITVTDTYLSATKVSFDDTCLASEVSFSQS
Chain of Phosphoglycerate kinase, glycosomal (Trypanosoma brucei brucei) (P07378 whole entry, looked up): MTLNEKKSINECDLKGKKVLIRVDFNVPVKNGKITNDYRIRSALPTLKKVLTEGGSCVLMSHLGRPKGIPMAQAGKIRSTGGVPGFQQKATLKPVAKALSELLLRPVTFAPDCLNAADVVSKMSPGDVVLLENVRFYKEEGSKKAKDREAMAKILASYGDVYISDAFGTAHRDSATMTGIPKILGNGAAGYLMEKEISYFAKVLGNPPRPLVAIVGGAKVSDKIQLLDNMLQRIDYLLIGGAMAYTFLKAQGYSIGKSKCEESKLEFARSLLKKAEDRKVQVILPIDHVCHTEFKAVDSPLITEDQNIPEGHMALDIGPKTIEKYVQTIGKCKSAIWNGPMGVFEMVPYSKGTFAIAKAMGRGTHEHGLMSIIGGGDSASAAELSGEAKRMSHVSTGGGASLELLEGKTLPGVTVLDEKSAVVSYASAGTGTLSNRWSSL
Chain of Galactokinase (Homo sapiens) (P51570 whole entry, looked up): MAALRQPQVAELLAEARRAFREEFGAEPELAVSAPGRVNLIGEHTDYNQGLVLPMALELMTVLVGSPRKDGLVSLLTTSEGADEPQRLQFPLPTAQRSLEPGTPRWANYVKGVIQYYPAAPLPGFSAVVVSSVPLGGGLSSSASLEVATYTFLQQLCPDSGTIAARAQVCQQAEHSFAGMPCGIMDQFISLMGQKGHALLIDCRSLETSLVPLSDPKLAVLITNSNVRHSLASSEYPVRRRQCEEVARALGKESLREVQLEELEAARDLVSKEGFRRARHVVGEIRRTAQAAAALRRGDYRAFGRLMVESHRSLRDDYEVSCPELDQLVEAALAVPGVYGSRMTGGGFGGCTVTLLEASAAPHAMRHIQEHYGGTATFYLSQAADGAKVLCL
Chain of Androgen receptor (Homo sapiens) (P10275 whole entry, looked up): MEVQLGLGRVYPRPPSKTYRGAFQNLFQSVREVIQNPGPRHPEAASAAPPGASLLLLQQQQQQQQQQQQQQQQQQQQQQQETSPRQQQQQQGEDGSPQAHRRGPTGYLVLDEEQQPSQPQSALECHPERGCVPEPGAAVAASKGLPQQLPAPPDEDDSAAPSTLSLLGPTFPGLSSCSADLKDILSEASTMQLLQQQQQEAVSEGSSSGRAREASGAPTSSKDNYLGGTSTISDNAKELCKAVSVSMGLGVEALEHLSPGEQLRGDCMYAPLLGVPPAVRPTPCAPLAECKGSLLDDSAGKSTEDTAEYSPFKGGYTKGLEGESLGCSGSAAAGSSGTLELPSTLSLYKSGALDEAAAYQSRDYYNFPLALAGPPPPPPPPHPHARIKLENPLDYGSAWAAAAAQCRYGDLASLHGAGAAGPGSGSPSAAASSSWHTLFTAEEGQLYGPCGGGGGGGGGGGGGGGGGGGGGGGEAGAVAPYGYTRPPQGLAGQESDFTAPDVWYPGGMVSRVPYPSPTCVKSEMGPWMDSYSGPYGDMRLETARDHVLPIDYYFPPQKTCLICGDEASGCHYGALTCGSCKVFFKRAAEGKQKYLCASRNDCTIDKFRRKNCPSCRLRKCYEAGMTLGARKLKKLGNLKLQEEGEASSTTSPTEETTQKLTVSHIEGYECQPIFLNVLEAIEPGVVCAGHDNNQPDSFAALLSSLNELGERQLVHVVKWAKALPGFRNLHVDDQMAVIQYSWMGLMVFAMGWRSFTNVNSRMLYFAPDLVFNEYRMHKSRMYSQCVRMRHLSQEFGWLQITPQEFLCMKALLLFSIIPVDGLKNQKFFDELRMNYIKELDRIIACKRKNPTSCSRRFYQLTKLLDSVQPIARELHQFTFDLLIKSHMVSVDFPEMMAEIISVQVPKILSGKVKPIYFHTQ

As to `C[N+](C)(C)CCOC(N)=O`, the activation in [1] was 30.9% (active). Moreover, the Potency result in assay [2], in [9] and in [10] was “inactive” each time. Besides, in assay [2], the viability change is 14%. Also, the result in assay [3], in assay [4], in assay [5], in assay [6], in assay [7] and in assay [8] was inactive.

With `CCN(CC)CC(=O)Nc1c(C)cccc1C`, in assay [1], the activation was 1.5% (inactive). Also, the Potency entry in assay [2] and in assay [10] was “inactive” throughout. For the same molecule, in [2], the viability change is -7.11%. For the same molecule, the result in [3], in assay [4], in assay [5], in [6], in assay [7] and in assay [8] was inactive.

Regarding `OC(CCN1CCCCC1)(c1ccccc1)C1CCCCC1` (configuration not stated), the Potency entry in assay [2] and in [11] was “inactive” in each case. Also, the viability change in assay [2] is -0.392%. The outcome in assay [3], in [4], in [5], in assay [6], in assay [7] and in assay [8] was inactive.

`Nc1nc(N)c2nc(-c3ccccc3)c(N)nc2n1`: the activation in assay [1] is -0.0625% (inactive). The Potency result in assay [2], in assay [11] and in assay [10] was “inactive” in each case. In addition, the viability change in [2] came out at 5.44%. The molecule was called inactive in assay [3], in assay [4], in assay [5], in assay [7], in assay [8] and in [12]. Moreover, the Potency in assay [13] was 35.5 µM (active); in [14], 44.7 µM (active).

With `CNCCCN1c2ccccc2CCc2ccccc21`, the Potency result in assay [2] is “inactive”. Also, the viability change in assay [2] is -3.92%. Besides, the molecule was called inactive in [3], in assay [4], in assay [5], in assay [6], in assay [7] and in [8].

Turning to `COc1cc2c(cc1OC)-c1cc(=Nc3c(C)cc(C)cc3C)n(C)c(=O)n1CC2`, in assay [1], the activation was -6.75% (inactive). For the same molecule, the Potency entry in assay [2], in assay [9] and in assay [10] was “inactive” each time. In addition, the viability change in assay [2] is -6.02%. The call in assay [3], in assay [4], in assay [5], in assay [7] and in [8] was inactive.

Take `C#CCN(C)CCCOc1ccc(Cl)cc1Cl`: the activation in assay [1] was -5.81% (inactive). Further, the Potency entry in assay [2], in assay [9] and in assay [10] was “inactive” each time. For the same molecule, the viability change in assay [2] is -1.92%. Moreover, the molecule was classed as inactive in [3], in [4], in assay [5], in assay [7] and in [8].

In the case of `CC1=NS(=O)(=O)c2cc(Cl)ccc2N1`, the Potency entry in assay [2], in [11], in assay [9] and in assay [10] was “inactive” each time. Further, the viability change in [2] is 3.36%. The result in [3], in assay [4], in assay [5], in assay [6], in [7] and in [8] was inactive.

On to `COC(=O)C1=C(C)NC(C)=C(C(=O)OCCN(C)Cc2ccccc2)C1c1cccc([N+](=O)[O-])c1` (configuration not stated), for which, in assay [1], the activation was -4.56% (inactive). Besides, the result in [3], in assay [4], in assay [7] and in [8] was inactive. In addition, the Potency in [10] was 35.5 µM (active).

`CN(C)CCCN1c2ccccc2Sc2ccccc21`: the activation in [1] was 8% (inactive). Moreover, the Potency result in assay [2] and in assay [11] was “inactive” each time. In assay [2], the viability change turned out to be 1.11%. Also, the molecule was classed as inactive in assay [3], in [4], in [6], in assay [7] and in [8].

In the case of `NC(N)=NC(=O)Cc1c(Cl)cccc1Cl`, the activation in assay [1] is 1.44% (inactive). The molecule was called inactive in assay [3], in assay [4], in [5], in assay [6], in assay [7] and in [8]. The Potency entry in assay [9] and in [10] was “inactive” throughout.

With `Nc1ncn([C@@H]2O[C@H](CO)[C@@H](O)[C@H]2O)c(=O)n1`, the activation in [1] is 1.31% (inactive); in assay [15] it was -7.09% (inactive) and -13.7% (inactive). Also, the molecule was classed as inactive in [3], in [4], in assay [6], in assay [7], in assay [8] and in [12]. The Potency entry in assay [11] and in assay [13] was “inactive” each time. Further, the Potency in [16] is 7.94 µM (active) and 5.62 µM (active).
